Structures are written as SMILES. Compounds without any hit were thinned out: in the full panel of roughly 83,000, 20% have a hit.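 Treatment: one concentration, 48 hours, 96-well format. Scoring: percent growth, with anything below 10 considered active.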 Values without a mark were called inactive. Active and inactive are the calls of the source.

The record followed here is PubChem BioAssay (NCI).

Some test systems named below: NCI-H23 lung; NCI-H226 lung; NCI-H322M lung; HOP-62 NSCLC; NCI-H460 lung; HOP-92 NSCLC; NCI-H522 lung; A549/ATCC NSCLC; 786-0 renal; COLO 205 colon; DU-145 prostate; K-562 leukemia; MALME-3M melanoma; MDA-MB-231 breast; RXF 393 renal; SF-268 CNS; SF-295 CNS; SF-539 CNS; UACC-257 melanoma; M14 melanoma.
Common to all, as to test: NCI-60 one-dose screen, 48 h (100 = growth as untreated, 0 = no growth, -100 = all killed)
Conditions in all cases: 10 µM unless noted

As for `CC(=O)Nc1nc2c(c(N)c1C#N)C(c1cccc(Cl)c1)C1=C(CCCC1=O)N2c1sc2c(c1C#N)CCCC2` (stereo not given), the growth in the test on NCI-H23 lung was 67%; in the test on NCI-H226 lung it was 55.5%; in the test with NCI-H322M lung, 93.3%; in the test on HOP-62 NSCLC it was 67.3%; with NCI-H460 lung it was 53.1%; in the test with HOP-92 NSCLC, 40.1%. Besides, the growth in the test on NCI-H522 lung is 21.3%; with A549/ATCC NSCLC, 32.8%; with 786-0 renal it was 57.6%; in the test on COLO 205 colon, 59.6%; in the test with DU-145 prostate, 72.5%; with K-562 leukemia it was 29.8%. Further, the growth is 83.3% in the test with MALME-3M melanoma; 67.1% in the test with MDA-MB-231 breast; 16.2% with RXF 393 renal; 66.3% in the test on SF-268 CNS; 44% in the test on SF-295 CNS; 65% with SF-539 CNS. Also, the growth in the test with UACC-257 melanoma is 54.4%; in the test with M14 melanoma it was 52.2%.

Consider `COc1ccc(Cl)c([N+](=O)[O-])c1`, for which the growth was 98.5% with NCI-H23 lung; 101% in the test with NCI-H226 lung; 98.8% with NCI-H322M lung; 93.4% in the test on HOP-62 NSCLC; 108% in the test on NCI-H460 lung; 98% in the test on HOP-92 NSCLC. For the same molecule, the growth in the test with NCI-H522 lung is 95.7%; in the test with A549/ATCC NSCLC, 99.6%; with 786-0 renal, 99.2%; with COLO 205 colon, 116%; in the test on DU-145 prostate, 108%; in the test on K-562 leukemia, 99.8%. Further, the growth in the test on MALME-3M melanoma is 106%; in the test on MDA-MB-231 breast, 102%; in the test with RXF 393 renal it was 108%; in the test with SF-268 CNS, 104%; with SF-295 CNS it was 98%; with SF-539 CNS it was 91.9%. Also, the growth in the test on UACC-257 melanoma was 111%; in the test on M14 melanoma, 96.3%.

For the molecule `O=C(O)c1cn(C2CC2)c2cc(N3CCN(C(=O)CSc4nnc(-c5ccc(Cl)cc5)n4-c4ccccc4)CC3)c(F)cc2c1=O`, the growth with NCI-H23 lung was 96.2%; in the test with NCI-H226 lung, 98.8%; in the test with NCI-H322M lung it was 110%; with HOP-62 NSCLC, 80.7%; in the test with NCI-H460 lung, 104%; in the test on HOP-92 NSCLC it was 79.6%. The growth in the test with NCI-H522 lung is 72.7%; with A549/ATCC NSCLC it was 94.3%; in the test with 786-0 renal, 104%; in the test with COLO 205 colon it was 109%; in the test with DU-145 prostate, 108%; in the test with K-562 leukemia it was 96.1%. The growth with MALME-3M melanoma is 114%; with MDA-MB-231 breast, 106%; in the test on RXF 393 renal, 113%; in the test with SF-268 CNS, 103%; in the test with SF-295 CNS, 107%; with SF-539 CNS, 105%. In addition, the values for the growth with UACC-257 melanoma and in the test on M14 melanoma were 96.4% and 109%, respectively.

Take `CCOC(=O)c1ccc(Nc2ncnc3ccc(NC(=O)c4ccccc4)cc23)cc1`: the growth was 83.7% in the test on NCI-H23 lung; 78.2% in the test on NCI-H226 lung; 95.6% in the test on NCI-H322M lung; 98.8% with HOP-62 NSCLC; 95.5% in the test with NCI-H460 lung; 86.4% with HOP-92 NSCLC. In addition, the growth was 73.3% with NCI-H522 lung; 91.5% in the test on A549/ATCC NSCLC; 86.8% in the test on 786-0 renal; 104% in the test with COLO 205 colon; 105% in the test on DU-145 prostate; 71.9% with K-562 leukemia. Further, the growth in the test on MALME-3M melanoma was 109%; with MDA-MB-231 breast, 98.2%; in the test with RXF 393 renal, 80.7%; with SF-268 CNS, 91.3%; with SF-295 CNS it was 95.3%; in the test with SF-539 CNS it was 101%. Further, the results for the growth with UACC-257 melanoma and in the test with M14 melanoma were 103% and 93.8%, respectively.

For `CC(=O)c1ccc(NC(=O)CSc2nnc(-c3cc(-c4ccc(C)cc4)nc4ccccc34)o2)cc1`, the growth with NCI-H23 lung was 27.6%; with NCI-H226 lung it was 58.7%; with NCI-H322M lung, 86.5%; in the test on HOP-62 NSCLC, 17.6%; with NCI-H460 lung, 10.5%; in the test with HOP-92 NSCLC it was 66.9%. In addition, the growth with NCI-H522 lung is 23.2%; in the test with A549/ATCC NSCLC, 48.9%; in the test on 786-0 renal, 3.06% (active); in the test on COLO 205 colon it was 77.4%; in the test with DU-145 prostate, 63.5%; with K-562 leukemia, 38.1%. The growth with MALME-3M melanoma was -5.39% (active); in the test on MDA-MB-231 breast it was -2.97% (active); with RXF 393 renal it was 59%; in the test with SF-268 CNS it was 55.2%; in the test with SF-295 CNS, 69.5%; in the test with SF-539 CNS, 53.7%. The values for the growth with UACC-257 melanoma and in the test on M14 melanoma were 101% and 57.9%, respectively.

Turning to `O=c1[nH]c(-c2cccc(F)c2)cc2cc(F)ccc12`, the growth is 45.9% with NCI-H23 lung; 96.3% in the test with NCI-H226 lung; 59.1% in the test with NCI-H322M lung; 31.9% in the test with HOP-62 NSCLC; 13.9% in the test with NCI-H460 lung; 70.7% in the test on HOP-92 NSCLC. In addition, the growth in the test on NCI-H522 lung was 11.3%; in the test with A549/ATCC NSCLC, 25.6%; in the test with 786-0 renal it was 44.2%; in the test with COLO 205 colon it was -2.11% (active); in the test on DU-145 prostate it was 30.1%; in the test with K-562 leukemia it was 14.1%. The growth was 73% with MALME-3M melanoma; 49.8% with MDA-MB-231 breast; 9.93% (active) in the test with RXF 393 renal; 68.4% in the test with SF-268 CNS; 8.3% (active) in the test with SF-295 CNS; -1.4% (active) with SF-539 CNS. Also, the figures for the growth in the test with UACC-257 melanoma and in the test with M14 melanoma were 55.3% and 20.3%, respectively.

For `N#Cc1ccc(Oc2ccc3ccc(=O)oc3c2)cc1`, the growth in the test with NCI-H23 lung is 101%; with NCI-H226 lung it was 102%; in the test with NCI-H322M lung, 111%; with HOP-62 NSCLC, 102%; with NCI-H460 lung, 103%; in the test with HOP-92 NSCLC, 67%. The growth in the test with NCI-H522 lung was 105%; with A549/ATCC NSCLC, 109%; with 786-0 renal, 95.5%; with COLO 205 colon, 102%; in the test on DU-145 prostate, 107%; with K-562 leukemia, 79%. Also, the growth in the test on MALME-3M melanoma was 126%; in the test on MDA-MB-231 breast, 98.5%; in the test on RXF 393 renal, 81.8%; with SF-268 CNS, 105%; with SF-295 CNS it was 112%; with SF-539 CNS, 101%. Besides, the growth with UACC-257 melanoma was 114%; in the test on M14 melanoma it was 92%.

Turning to `CNC(=O)c1cc(Oc2ccc3c(c2)sc2nc(-c4ccc(NC(C)=O)cc4)cn23)ccn1`, the growth with NCI-H23 lung is 60.1%; in the test with NCI-H226 lung, 72.3%; in the test on NCI-H322M lung, 69.6%; in the test with HOP-62 NSCLC it was 41.5%; in the test on NCI-H460 lung, 49.8%; in the test with HOP-92 NSCLC, 35.3%. The growth in the test on NCI-H522 lung was 28.4%; in the test with A549/ATCC NSCLC it was 59.6%; in the test with 786-0 renal, 33.8%; in the test on COLO 205 colon, 47%; in the test with DU-145 prostate, 23.1%; in the test with K-562 leukemia, 50.5%. The growth in the test on MALME-3M melanoma is 71.8%; in the test with MDA-MB-231 breast, 59.5%; in the test with RXF 393 renal, 8.2% (active); in the test with SF-268 CNS, 64%; with SF-295 CNS, 26.2%; in the test with SF-539 CNS, 62.8%. The values for the growth with UACC-257 melanoma and in the test on M14 melanoma were 70.9% and 46.5%, respectively.
